Experimental data: publication PMC7862700, “An all-to-all approach to the identification of sequence-specific readers for epigenetic DNA modifications on cytosine”

Assays:
Assay in all cases: DAPPL (digital affinity profiling via proximity ligation, sequencing); 10 mM Tris-HCl pH 7.5, 50 mM NaCl, 1 mM DTT, 4% glycerol, room temperature, 30 min; GST-TFs on glutathione beads, 16-mer random dsDNA library, 0.1% formaldehyde crosslink after washing; high values mean tight binding
[1] = target: T1, FLI1 (Homo sapiens, UniProt Q01543 1-452); settings: protein: recombinant; tags: N-terminal GST; dsDNA, one strand shown
T1 sequence: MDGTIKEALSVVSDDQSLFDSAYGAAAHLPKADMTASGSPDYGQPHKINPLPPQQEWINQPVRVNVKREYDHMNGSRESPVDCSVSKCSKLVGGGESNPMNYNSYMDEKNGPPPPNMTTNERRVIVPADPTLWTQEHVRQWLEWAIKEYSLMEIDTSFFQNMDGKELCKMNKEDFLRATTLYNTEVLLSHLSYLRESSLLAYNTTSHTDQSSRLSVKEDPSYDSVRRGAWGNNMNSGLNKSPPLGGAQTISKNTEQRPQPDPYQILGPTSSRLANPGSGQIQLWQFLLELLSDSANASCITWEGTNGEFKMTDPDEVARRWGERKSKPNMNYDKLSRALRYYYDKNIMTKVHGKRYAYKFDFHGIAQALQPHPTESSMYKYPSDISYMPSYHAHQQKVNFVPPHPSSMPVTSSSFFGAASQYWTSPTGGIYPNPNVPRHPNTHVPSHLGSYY
In short: (§1)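 Each value of binding signal is a hexamer's read frequency for a factor divided by the same hexamer's frequency in the tag-only sample. Barcoded, bead-captured GST fusions of human transcription factors made in yeast were pooled with that sample and incubated with 200 nmole of a random double-stranded 16-mer DNA library in Tris/NaCl/DTT/glycerol buffer at room temperature for 30 min. Washing, 0.1% formaldehyde crosslinking, proximity ligation, PCR and Illumina NextSeq500 sequencing followed.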

[2] = target: T2, ELK1 (Homo sapiens, UniProt P19419 1-428); settings: protein: recombinant; tags: N-terminal GST; dsDNA, one strand shown
T2 sequence: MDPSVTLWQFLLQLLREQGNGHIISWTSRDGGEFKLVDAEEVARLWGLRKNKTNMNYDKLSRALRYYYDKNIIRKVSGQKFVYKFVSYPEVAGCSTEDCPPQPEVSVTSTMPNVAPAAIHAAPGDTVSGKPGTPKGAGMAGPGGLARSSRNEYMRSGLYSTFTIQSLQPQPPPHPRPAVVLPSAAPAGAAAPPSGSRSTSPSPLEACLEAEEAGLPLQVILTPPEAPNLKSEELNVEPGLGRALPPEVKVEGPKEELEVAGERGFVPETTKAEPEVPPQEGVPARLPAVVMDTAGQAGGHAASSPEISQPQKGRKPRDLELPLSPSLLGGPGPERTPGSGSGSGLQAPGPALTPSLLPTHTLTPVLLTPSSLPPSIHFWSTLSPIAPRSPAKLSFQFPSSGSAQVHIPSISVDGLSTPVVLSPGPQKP
In short: as §1

[3] = target: T3, GABPA (Homo sapiens, UniProt Q06546 1-454); settings: protein: recombinant; tags: N-terminal GST; dsDNA, one strand shown
T3 sequence: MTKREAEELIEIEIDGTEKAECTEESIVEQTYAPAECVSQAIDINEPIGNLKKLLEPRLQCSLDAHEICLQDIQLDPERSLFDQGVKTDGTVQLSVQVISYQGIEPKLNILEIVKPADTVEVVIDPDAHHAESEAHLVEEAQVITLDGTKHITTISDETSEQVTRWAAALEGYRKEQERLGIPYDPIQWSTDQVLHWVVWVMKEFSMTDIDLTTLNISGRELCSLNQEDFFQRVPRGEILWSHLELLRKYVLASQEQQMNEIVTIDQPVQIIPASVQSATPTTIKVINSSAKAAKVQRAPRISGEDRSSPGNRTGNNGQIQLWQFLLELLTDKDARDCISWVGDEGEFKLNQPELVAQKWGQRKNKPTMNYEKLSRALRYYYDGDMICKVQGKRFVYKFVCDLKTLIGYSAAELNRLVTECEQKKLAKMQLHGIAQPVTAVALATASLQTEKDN
In short: as §1

[4] = target: T4, ERG (Homo sapiens, UniProt P11308 1-479); settings: protein: recombinant; tags: N-terminal GST; dsDNA, one strand shown
T4 sequence: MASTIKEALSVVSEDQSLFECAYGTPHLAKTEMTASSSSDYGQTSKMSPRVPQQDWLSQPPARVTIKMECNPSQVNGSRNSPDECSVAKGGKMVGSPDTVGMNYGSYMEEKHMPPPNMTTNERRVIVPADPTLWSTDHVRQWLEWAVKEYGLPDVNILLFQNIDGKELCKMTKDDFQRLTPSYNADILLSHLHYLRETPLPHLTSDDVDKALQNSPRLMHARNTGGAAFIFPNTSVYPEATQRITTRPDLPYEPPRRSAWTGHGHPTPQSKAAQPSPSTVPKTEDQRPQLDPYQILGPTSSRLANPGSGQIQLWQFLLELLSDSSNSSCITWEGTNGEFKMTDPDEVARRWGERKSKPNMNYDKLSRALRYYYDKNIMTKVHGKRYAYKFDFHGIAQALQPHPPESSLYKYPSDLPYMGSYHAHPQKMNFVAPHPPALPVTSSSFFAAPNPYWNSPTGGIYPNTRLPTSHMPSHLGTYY
In short: as §1

[5] = target: ELF1 (Homo sapiens, UniProt P32519 1-619); settings: protein: recombinant; tags: N-terminal GST; dsDNA, one strand shown
In short: as §1

[6] = target: T5, EHF (Homo sapiens, UniProt Q9NZC4 1-300); settings: protein: recombinant; tags: N-terminal GST; dsDNA, one strand shown
T5 sequence: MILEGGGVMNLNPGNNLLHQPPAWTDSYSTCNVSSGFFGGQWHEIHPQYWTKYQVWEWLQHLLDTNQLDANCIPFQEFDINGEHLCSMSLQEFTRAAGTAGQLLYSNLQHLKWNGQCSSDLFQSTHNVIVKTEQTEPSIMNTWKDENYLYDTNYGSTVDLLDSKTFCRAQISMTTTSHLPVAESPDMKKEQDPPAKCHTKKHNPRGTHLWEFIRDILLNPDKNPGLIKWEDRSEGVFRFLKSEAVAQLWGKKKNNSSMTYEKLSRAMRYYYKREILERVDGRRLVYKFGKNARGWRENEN
In short: as §1

[7] = target: SPI1 (Homo sapiens, UniProt P17947 1-270); settings: protein: recombinant; tags: N-terminal GST; dsDNA, one strand shown
In short: as §1

[8] = target: SPIB (Homo sapiens, UniProt Q01892 1-262); settings: protein: recombinant; tags: N-terminal GST; dsDNA, one strand shown
In short: as §1

[9] = target: T6, ELK3 (Homo sapiens, UniProt P41970 1-407); settings: protein: recombinant; tags: N-terminal GST; dsDNA, one strand shown
T6 sequence: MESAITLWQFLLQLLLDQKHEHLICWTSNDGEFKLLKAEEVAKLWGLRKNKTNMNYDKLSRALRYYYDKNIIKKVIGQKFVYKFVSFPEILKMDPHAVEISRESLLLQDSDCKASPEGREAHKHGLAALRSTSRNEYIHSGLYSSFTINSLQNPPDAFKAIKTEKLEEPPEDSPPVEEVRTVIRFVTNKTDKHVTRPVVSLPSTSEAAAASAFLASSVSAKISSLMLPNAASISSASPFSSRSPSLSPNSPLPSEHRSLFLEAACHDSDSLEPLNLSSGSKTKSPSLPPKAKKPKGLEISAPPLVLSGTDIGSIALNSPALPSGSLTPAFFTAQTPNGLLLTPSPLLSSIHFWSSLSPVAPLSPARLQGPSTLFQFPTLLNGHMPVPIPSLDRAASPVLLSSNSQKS
In short: as §1

[10] = target: T7, FEV (Homo sapiens, UniProt Q99581 1-238); settings: protein: recombinant; tags: N-terminal GST; dsDNA, one strand shown
T7 sequence: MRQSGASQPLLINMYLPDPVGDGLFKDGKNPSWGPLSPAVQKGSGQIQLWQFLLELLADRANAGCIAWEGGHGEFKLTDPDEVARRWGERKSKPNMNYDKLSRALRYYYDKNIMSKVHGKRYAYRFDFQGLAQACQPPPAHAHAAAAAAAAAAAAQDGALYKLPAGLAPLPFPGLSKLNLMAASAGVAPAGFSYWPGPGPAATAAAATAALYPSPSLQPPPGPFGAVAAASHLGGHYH
In short: as §1

[11] = target: ETV5 (Homo sapiens, UniProt P41161 1-510); settings: protein: recombinant; tags: N-terminal GST; dsDNA, one strand shown
In short: as §1

[12] = target: HSF1 (Homo sapiens, UniProt Q00613 1-529); settings: protein: recombinant; tags: N-terminal GST; chain copies: 3; dsDNA, one strand shown
In short: as §1

[13] = target: T8, SPIC (Homo sapiens, UniProt Q8N5J4 1-248); settings: protein: recombinant; tags: N-terminal GST; dsDNA, one strand shown
T8 sequence: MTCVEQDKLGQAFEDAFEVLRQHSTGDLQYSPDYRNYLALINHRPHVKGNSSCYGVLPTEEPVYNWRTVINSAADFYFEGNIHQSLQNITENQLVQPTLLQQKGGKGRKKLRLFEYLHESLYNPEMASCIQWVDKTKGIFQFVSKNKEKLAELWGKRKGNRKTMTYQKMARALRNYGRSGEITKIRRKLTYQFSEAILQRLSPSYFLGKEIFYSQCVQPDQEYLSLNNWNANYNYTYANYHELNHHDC
In short: as §1

[14] = target: ELF4 (Homo sapiens, UniProt Q99607 1-663); settings: protein: recombinant; tags: N-terminal GST; dsDNA, one strand shown
In short: as §1

[15] = target: T9, ELK4 (Homo sapiens, UniProt P28324-2 1-405); settings: protein: recombinant; tags: N-terminal GST; dsDNA, one strand shown
T9 sequence: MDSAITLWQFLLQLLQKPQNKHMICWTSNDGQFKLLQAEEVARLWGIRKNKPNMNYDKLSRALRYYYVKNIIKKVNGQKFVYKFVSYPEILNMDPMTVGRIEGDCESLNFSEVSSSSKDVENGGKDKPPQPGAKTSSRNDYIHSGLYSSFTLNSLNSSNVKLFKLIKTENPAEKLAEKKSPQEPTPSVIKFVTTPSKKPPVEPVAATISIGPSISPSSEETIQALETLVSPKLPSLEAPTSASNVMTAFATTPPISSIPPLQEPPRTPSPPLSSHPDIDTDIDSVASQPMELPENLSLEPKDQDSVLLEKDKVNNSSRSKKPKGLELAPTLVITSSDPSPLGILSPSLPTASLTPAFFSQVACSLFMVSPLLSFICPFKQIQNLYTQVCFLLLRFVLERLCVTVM
In short: as §1

[16] = target: T10, ETV2 (Homo sapiens, UniProt O00321 1-342); settings: protein: recombinant; tags: N-terminal GST; dsDNA, one strand shown
T10 sequence: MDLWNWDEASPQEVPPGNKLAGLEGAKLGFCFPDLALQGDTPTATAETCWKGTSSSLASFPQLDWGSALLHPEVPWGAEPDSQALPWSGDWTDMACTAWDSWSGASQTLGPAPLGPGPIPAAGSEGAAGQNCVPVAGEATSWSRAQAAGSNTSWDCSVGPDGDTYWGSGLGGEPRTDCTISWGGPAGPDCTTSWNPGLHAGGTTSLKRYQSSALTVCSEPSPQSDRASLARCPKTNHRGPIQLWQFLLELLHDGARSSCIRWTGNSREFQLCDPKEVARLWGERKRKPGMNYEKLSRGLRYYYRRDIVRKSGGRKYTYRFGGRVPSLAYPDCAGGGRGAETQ
In short: as §1

[17] = target: T11, ELF3 (Homo sapiens, UniProt P78545 1-371); settings: protein: recombinant; tags: N-terminal GST; dsDNA, one strand shown
T11 sequence: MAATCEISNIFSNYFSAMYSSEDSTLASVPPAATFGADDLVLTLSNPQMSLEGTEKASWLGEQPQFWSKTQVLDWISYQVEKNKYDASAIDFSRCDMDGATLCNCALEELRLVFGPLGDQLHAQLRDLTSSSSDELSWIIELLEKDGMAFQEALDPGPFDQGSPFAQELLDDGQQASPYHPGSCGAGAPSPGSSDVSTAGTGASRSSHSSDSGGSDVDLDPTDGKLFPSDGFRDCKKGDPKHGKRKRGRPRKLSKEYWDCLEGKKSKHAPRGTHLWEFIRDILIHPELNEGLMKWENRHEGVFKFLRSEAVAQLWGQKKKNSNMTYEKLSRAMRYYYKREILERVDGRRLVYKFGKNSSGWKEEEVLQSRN
In short: as §1

[18] = target: CRX (Homo sapiens, UniProt O43186 1-299); settings: protein: recombinant; tags: N-terminal GST; dsDNA, one strand shown
In short: as §1

[19] = target: ETV1 (Homo sapiens, UniProt P50549 1-477); settings: protein: recombinant; tags: N-terminal GST; dsDNA, one strand shown
In short: as §1

HSF1, sequence (Q00613 whole entry): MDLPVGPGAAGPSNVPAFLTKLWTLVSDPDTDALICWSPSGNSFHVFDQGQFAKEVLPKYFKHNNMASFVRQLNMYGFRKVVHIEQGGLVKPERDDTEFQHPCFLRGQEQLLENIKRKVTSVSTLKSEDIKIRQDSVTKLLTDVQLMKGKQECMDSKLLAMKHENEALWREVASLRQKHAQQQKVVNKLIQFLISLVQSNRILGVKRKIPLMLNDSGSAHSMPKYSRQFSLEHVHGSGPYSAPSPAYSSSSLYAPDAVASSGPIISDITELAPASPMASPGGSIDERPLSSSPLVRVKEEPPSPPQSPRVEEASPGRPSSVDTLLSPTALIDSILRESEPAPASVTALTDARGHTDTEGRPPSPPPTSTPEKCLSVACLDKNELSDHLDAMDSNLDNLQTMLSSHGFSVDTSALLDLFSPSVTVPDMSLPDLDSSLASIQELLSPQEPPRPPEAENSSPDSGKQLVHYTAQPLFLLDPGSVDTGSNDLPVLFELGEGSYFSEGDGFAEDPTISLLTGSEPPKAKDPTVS
ELF4, sequence (Q99607 whole entry): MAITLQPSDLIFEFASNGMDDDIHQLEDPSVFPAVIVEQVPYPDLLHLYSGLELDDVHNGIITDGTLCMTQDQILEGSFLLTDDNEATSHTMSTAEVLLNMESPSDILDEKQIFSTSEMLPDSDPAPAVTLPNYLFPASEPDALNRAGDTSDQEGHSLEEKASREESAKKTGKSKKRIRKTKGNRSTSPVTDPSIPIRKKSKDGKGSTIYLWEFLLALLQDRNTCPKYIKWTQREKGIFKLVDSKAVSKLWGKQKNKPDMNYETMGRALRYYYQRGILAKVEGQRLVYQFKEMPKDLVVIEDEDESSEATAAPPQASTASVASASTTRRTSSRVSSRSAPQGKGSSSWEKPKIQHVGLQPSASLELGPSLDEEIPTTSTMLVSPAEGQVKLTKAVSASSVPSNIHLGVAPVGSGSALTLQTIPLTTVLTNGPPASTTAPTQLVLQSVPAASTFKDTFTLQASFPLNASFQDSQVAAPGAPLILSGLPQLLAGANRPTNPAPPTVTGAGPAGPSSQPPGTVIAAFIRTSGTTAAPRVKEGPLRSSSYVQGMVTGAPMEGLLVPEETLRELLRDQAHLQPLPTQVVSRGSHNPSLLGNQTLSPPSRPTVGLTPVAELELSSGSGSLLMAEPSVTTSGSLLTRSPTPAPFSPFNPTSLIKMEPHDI
ETV1, sequence (P50549 whole entry): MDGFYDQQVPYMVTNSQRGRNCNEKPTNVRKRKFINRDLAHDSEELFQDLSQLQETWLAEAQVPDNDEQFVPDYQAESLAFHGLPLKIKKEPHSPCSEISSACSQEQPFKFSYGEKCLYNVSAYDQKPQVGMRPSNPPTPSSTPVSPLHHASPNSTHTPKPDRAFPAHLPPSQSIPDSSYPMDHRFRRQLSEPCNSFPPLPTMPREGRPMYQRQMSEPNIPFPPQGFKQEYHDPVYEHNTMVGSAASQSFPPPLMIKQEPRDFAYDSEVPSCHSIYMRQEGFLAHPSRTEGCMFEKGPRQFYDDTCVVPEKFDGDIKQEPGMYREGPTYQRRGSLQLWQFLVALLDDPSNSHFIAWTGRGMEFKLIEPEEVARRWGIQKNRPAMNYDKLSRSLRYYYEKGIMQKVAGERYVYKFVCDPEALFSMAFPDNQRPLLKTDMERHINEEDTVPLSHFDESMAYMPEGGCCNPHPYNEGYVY
CRX, sequence (O43186 whole entry): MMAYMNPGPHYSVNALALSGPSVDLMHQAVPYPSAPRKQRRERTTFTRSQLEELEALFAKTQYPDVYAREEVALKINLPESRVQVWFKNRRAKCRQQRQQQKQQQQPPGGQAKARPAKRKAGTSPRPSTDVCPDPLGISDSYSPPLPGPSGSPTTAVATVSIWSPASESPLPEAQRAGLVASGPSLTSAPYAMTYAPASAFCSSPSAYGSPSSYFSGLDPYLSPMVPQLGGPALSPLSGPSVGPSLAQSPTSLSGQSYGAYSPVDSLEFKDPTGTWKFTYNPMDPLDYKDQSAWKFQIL
SPIB, sequence (Q01892 whole entry): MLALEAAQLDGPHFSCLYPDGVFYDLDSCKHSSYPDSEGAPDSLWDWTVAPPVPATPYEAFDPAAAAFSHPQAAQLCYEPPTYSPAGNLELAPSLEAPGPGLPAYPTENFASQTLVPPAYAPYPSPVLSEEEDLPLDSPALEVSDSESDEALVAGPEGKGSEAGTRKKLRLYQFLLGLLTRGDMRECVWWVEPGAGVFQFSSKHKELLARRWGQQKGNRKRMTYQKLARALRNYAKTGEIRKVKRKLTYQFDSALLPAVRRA
ELF1, sequence (P32519 whole entry): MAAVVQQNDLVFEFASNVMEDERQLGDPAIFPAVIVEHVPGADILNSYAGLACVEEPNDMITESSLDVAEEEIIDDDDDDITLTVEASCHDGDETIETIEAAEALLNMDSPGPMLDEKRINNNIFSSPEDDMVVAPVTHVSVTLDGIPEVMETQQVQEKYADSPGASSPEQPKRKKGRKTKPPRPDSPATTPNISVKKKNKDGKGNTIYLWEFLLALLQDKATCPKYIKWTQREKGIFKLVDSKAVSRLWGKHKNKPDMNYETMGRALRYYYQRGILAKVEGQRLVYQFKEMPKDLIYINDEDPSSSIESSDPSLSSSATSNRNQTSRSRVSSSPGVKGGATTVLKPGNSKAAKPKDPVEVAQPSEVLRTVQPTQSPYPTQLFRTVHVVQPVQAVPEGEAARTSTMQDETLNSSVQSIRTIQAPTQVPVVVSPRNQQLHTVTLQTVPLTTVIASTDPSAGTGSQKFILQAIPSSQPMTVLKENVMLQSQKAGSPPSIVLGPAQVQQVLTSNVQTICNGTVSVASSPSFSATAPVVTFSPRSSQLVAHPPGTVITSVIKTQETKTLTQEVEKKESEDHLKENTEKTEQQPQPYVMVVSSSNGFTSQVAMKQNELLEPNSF
ETV5, sequence (P41161 whole entry): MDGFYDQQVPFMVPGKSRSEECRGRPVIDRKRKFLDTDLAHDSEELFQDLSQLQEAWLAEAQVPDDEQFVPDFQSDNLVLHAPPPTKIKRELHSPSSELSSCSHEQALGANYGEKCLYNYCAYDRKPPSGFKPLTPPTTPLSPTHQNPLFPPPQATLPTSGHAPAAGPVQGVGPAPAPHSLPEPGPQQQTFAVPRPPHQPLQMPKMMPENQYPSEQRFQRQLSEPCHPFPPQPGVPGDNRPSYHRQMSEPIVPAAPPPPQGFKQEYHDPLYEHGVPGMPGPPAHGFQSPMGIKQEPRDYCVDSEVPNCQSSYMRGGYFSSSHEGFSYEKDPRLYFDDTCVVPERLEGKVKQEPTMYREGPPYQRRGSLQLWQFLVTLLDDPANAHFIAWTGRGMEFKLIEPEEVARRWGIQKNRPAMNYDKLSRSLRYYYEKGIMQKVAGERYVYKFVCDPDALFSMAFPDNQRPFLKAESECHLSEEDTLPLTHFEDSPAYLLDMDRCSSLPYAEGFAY

TTGCCC
binding signal [1]: 1.37 fold enrichment (6-mer frequency, TF over GST control)
binding signal [2]: 1.43 fold enrichment (6-mer frequency, TF over GST control)
binding signal [3]: 1.33 fold enrichment (6-mer frequency, TF over GST control)
binding signal [4]: 1.28 fold enrichment (6-mer frequency, TF over GST control)
binding signal [5]: 1.3 fold enrichment (6-mer frequency, TF over GST control)
binding signal [6]: 1.22 fold enrichment (6-mer frequency, TF over GST control)
binding signal [7]: 1.29 fold enrichment (6-mer frequency, TF over GST control)
binding signal [8]: 1.33 fold enrichment (6-mer frequency, TF over GST control)
binding signal [9]: 1.23 fold enrichment (6-mer frequency, TF over GST control)
binding signal [10]: 1.46 fold enrichment (6-mer frequency, TF over GST control)
binding signal [11]: 1.32 fold enrichment (6-mer frequency, TF over GST control)
binding signal [12]: 1.2 fold enrichment (6-mer frequency, TF over GST control)
binding signal [13]: 1.28 fold enrichment (6-mer frequency, TF over GST control)
binding signal [14]: 1.4 fold enrichment (6-mer frequency, TF over GST control)
binding signal [15]: 1.42 fold enrichment (6-mer frequency, TF over GST control)
binding signal [16]: 1.25 fold enrichment (6-mer frequency, TF over GST control)
binding signal [17]: 1.33 fold enrichment (6-mer frequency, TF over GST control)
binding signal [18]: 1.2 fold enrichment (6-mer frequency, TF over GST control)
binding signal [19]: 1.22 fold enrichment (6-mer frequency, TF over GST control)
